Out of some 39,000 compounds screened, about 3,300 (8.5%) were called active. The sample holds actives, similar compounds and a random draw of the others, so the mix is not that of the screen.

Among the data in the antibiotic and cytotoxicity screens of Wong et al. (2023) are cytotoxicity call values, retold here.

The subject of the test is HepG2. In words: cytotoxicity call (relative viability < 0.9). To be noted: 10 µM.
Consider `C[C@@H]1CN([C@@H](C)CO)C(=O)c2cccc(NS(=O)(=O)c3ccc(F)cc3)c2O[C@@H]1CN(C)S(=O)(=O)c1cn(C)cn1`, for which the cytotoxicity call is “inactive”.
For the compound `COc1cccc(C#Cc2ccc3c(c2)O[C@H](CN(C)C(C)=O)[C@@H](C)CN([C@H](C)CO)S3(=O)=O)c1`, the cytotoxicity call is “inactive”.
On to `COc1ccc(CN2C[C@H](C)[C@@H](OC)CN(C)C(=O)c3cc(NC(=O)c4nc5ccccc5s4)ccc3OC[C@@H]2C)cc1`, for which the cytotoxicity call is “inactive”.
Take `O=[N+]([O-])c1ccc2nc(CO)[nH]c2c1`: the cytotoxicity call was “inactive”.
For the compound `C[C@@H]1CN([C@H](C)CO)C(=O)c2cccc(NC(=O)Nc3ccc(C(F)(F)F)cc3)c2O[C@H]1CN(C)C(=O)NC1CCCCC1`, the cytotoxicity call is “active”.
For the compound `C[C@H]1[C@@H](O)[C@@H](C)\C=C/C=C\C=C/C=C\C=C/C=C\C=C/[C@@H](O[C@H]2O[C@H](C)[C@@H](O)[C@H](N)[C@@H]2O)C[C@H]2O[C@](O)(C[C@@H](O)C[C@@H](O)[C@@H](O)CC[C@@H](O)C[C@@H](O)CC(=O)O[C@H]1C)C[C@@H](O)[C@@H]2C(=O)O`, the cytotoxicity call is “inactive”.
On to `CO[C@H]1CN(C)C(=O)c2cc(NS(=O)(=O)CC(F)(F)F)ccc2OC[C@H](C)N(C(=O)c2ccc3c(c2)OCO3)C[C@H]1C`, for which the cytotoxicity call is “inactive”.
As to `O=c1nc(NCCN2CCOCC2)cn[nH]1`, the cytotoxicity call was “inactive”.
To `C[C@@H]1CN([C@@H](C)CO)C(=O)c2cc(NC(=O)Nc3ccc(C(F)(F)F)cc3)ccc2O[C@H]1CN(C)CC1CCCCC1` belongs “active”; to `COc1ccc(S(=O)(=O)Nc2ccc3c(c2)CC(=O)N([C@H](C)CO)C[C@@H](C)[C@H](CN(C)S(=O)(=O)c2ccc(C)cc2)O3)cc1`, “inactive”.
As to `C[C@@](N)(C(=O)O)c1ccc(-c2nn[nH]n2)cc1`, the cytotoxicity call is “inactive”.
As to `CC(C)NC(=O)Nc1cccc2c1O[C@@H](CN(C)Cc1ccc(Oc3ccccc3)cc1)[C@H](C)CN([C@H](C)CO)C2=O`, the cytotoxicity call is “inactive”.
Turning to `CC=Cc1ccc2n(c1=O)C[C@H]1[C@H](CO)[C@@H](C(=O)NC3CCC3)N(S(C)(=O)=O)[C@@H]21`, the cytotoxicity call was “inactive”.
`COc1cccc(C(=O)Nc2ccc3c(c2)C(=O)N(C)[C@@H]2CC[C@H](CC(=O)NCC4CC4)O[C@@H]2CO3)c1`: the cytotoxicity call is “active”.
For `COc1cccc(S(=O)(=O)N(C)C[C@@H]2Oc3ncc(-c4ccc(F)cc4)cc3C(=O)N([C@H](C)CO)C[C@@H]2C)c1`, the cytotoxicity call is “inactive”.
To `CC(C)(C)OC(=O)CC[C@@]12N=C(c3ccc(OCCCO)cc3)O[C@@H]1c1ccccc1CN(C(=O)c1ccccc1)C2=O` belongs “active”; to `CC1(C)CC[C@]2(C(=O)O[C@H]3O[C@@H](CO)[C@@H](O)[C@@H](O)[C@@H]3O)CC[C@]3(C)C(=CC[C@H]4[C@@]5(C)C[C@@H](O)[C@H](O[C@H]6O[C@H](C(=O)O)[C@@H](O)[C@@H](O)[C@@H]6O)C(C)(C)[C@@H]5CC[C@]43C)[C@@H]2C1`, “inactive”; to `CCOC(=O)[C@H](C(C)=O)[C@H]1CCS(=O)(=O)C1`, “inactive”.
Regarding `C[C@@H]1CN([C@@H](C)CO)C(=O)c2cc(NC(=O)C3CC3)ccc2O[C@@H]1CN(C)S(=O)(=O)c1cn(C)cn1`, the cytotoxicity call was “inactive”.
Take `C[C@@H]1CN([C@@H](C)CO)C(=O)c2c(c3ccccc3n2C)-c2ccccc2CO[C@@H]1CN(C)Cc1ccc(-c2ccccc2)cc1`: the cytotoxicity call was “inactive”.
For `CC1=CC2(CO)C(=O)[C@]3(CO3)C1[C@H]1[C@]2(C)C=C(CO)C(=O)[C@]12CO2` (stereo partly drawn), the cytotoxicity call was “inactive”.
Take `COc1ccc(S(=O)(=O)Nc2cccc3c2O[C@H](CN(C)S(=O)(=O)c2ccc(C)cc2)[C@H](C)CN([C@H](C)CO)C3=O)cc1`: the cytotoxicity call is “inactive”.
As to `C=CC[C@@H](CC(=O)N[C@H](CO)Cc1ccccc1)C(=O)N[C@H](C)COC(=O)[C@H](CC=C)CC(=O)OC(C)(C)C`, the cytotoxicity call is “inactive”.
Regarding `C[C@H](CO)N1C[C@H](C)[C@H](CN(C)CC2CCCCC2)OCCCC[C@H](C)Oc2ccc(NS(=O)(=O)c3ccc(Cl)cc3)cc2C1=O`, the cytotoxicity call was “active”.
To `COc1ccc(NC(=O)Nc2ccc3c(c2)C(=O)N([C@H](C)CO)C[C@H](C)[C@@H](CN(C)Cc2ccncc2)OCCCC[C@H](C)O3)cc1` belongs “inactive”.
Consider `O=C(C[C@H]1C[C@@H]2c3cc(NC(=O)C4CCOCC4)ccc3O[C@@H]2[C@@H](CO)O1)NCCN1CCCCC1`, for which the cytotoxicity call is “inactive”.
On to `O=C1CN(/N=C/c2ccc([N+](=O)[O-])o2)C(=O)N1`, for which the cytotoxicity call was “active”.
With `CCC(=O)N1C[C@]2(C1)CN([C@H](CO)c1c2c2ccc(cc2n1C)OC)C(=O)CN1CCOCC1`, the cytotoxicity call is “inactive”.
With `COc1ccc([Si](C)(C)[C@@H]2[C@@H](CC(=O)N3Cc4ccccc4C[C@H]3CO)O[C@]3(C(=O)N(Cc4ccc(N5C(=O)c6cccc7cccc5c67)cc4)c4ccccc43)[C@H]2C)cc1`, the cytotoxicity call is “inactive”.
For the compound `C=C1C[C@]23CC[C@@H]4[C@@](C)(CCC[C@@]4(C)C(=O)O)[C@H]2CC[C@H]1C3`, the cytotoxicity call was “active”.
Turning to `Cc1noc(C)c1NC(=O)N(C)C[C@@H]1Oc2c(NC(=O)Nc3cccc4ccccc34)cccc2C(=O)N([C@H](C)CO)C[C@@H]1C`, the cytotoxicity call is “inactive”.
Regarding `C[C@@H]1CN([C@H](C)CO)C(=O)c2cc(NC(=O)c3ccncc3)ccc2O[C@@H](C)CCCCO[C@H]1CN(C)S(=O)(=O)c1cn(C)cn1`, the cytotoxicity call is “inactive”.
For the compound `C[C@@H]1CCCCO[C@@H](CN(C)CC2CCCCC2)[C@H](C)CN([C@H](C)CO)C(=O)c2cc(NS(=O)(=O)c3ccc(F)cc3)ccc2O1`, the cytotoxicity call is “inactive”.
For the compound `CC(=O)O[C@H]1C[C@](C)(O)C2=C[C@@H](O)[C@@](C)(O)[C@@H]2[C@H]2OC(=O)[C@@H](C)[C@@H]21`, the cytotoxicity call was “inactive”.
Under `C[C@@H]1CN([C@H](C)CO)C(=O)Cc2cc(N(C)C)ccc2O[C@@H]1CN(C)S(=O)(=O)c1ccc(Cl)cc1` stands “inactive”; under `CC(C)NC(=O)N(C)C[C@@H]1Oc2ccc(NS(=O)(=O)c3ccc(Cl)cc3)cc2C(=O)N([C@@H](C)CO)C[C@H]1C`, “inactive”; under `Oc1cccc(O)c1O`, “inactive”.
Turning to `CN(C)CCCN1C(=O)[C@@]2(Cc3ccccc31)c1ccccc1C(=O)N(C1CCCCC1)[C@H]2c1ccc(CO)cc1`, the cytotoxicity call is “inactive”.
On to `COc1ccc(S(=O)(=O)N2C[C@@H](O)COC[C@H]3O[C@H](CC(=O)NCCN4CCCCC4)CC[C@@H]32)cc1`, for which the cytotoxicity call was “inactive”.
On to `C[C@@H]1CCCCO[C@@H](CN(C)C(=O)Nc2ccc(C(F)(F)F)cc2)[C@H](C)CN([C@@H](C)CO)C(=O)c2cc(NC(=O)CCC(F)(F)F)ccc2O1`, for which the cytotoxicity call was “inactive”.
To `C[C@@H]1CN([C@@H](C)CO)C(=O)Cc2cc(NS(=O)(=O)c3cn(C)cn3)ccc2O[C@@H]1CN(C)Cc1ccc(C(=O)Nc2ccccc2N)cc1` belongs “inactive”; to `C[C@@H]1CCCCO[C@@H](CN(C)C(=O)NC2CCCCC2)[C@H](C)CN([C@H](C)CO)C(=O)c2cc(NC(=O)C3CCCCC3)ccc2O1`, “inactive”.
For the compound `COC(=O)C1=C(C)NC(C)=C(C(=O)NCCCN2CCC(c3ccccc3)(c3ccccc3)CC2)[C@@H]1c1ccc([N+](=O)[O-])cc1`, the cytotoxicity call is “active”.
